This note sets out measurements from PubChem BioAssay (NCATS).

Records with an inconclusive call do not appear. Activity calls are given as the source filed them. The call rests on the fitted dose curve; in most records, active means well fitted cell-killing curve with a large enough effect; inconclusive means small, poorly fitted or top-dose-only effect, or effect the other way; inactive means no such curve, though single readings can be large or run the other way. Positions of bridges follow the written chain, without caps; N, C: chain ends. Non-standard residues stand in square brackets, D forms with d. Residues, ends and D or L forms follow the SMILES beside them. ξ: configuration not given here. *: point of attachment. Octanoyl(6-Me) = CCC(C)CCCCC(=O)*; ξThr(3R) = C[C@@H](O)C(N)C(=O)O; dDab = NCC[C@@H](N)C(=O)O; Dab = NCC[C@H](N)C(=O)O; Cbz = O=C(OCc1ccccc1)*

Experiment [1] in a line: Quantitative High-Throughput drug screen in 47 multiple myeloma cell lines against the NCATS MIPE library collection: FR4_PLB cell viability assay (AID 1918924; further: nearly all actives have a fitted effect of over 35% in size). The method, boiled down:
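Approved and investigational drugs from MIPE 4.0 were added by pin tool to 500 cells per well. After 48 hours at 37C, ATP-based CellTiter-Glo luminescence indicated remaining viability.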

Experiment [2] can be described thus: Quantitative High-Throughput drug screen in 47 multiple myeloma cell lines against the NCATS MIPE library collection: Delta47_JCRB cell viability assay (AID 1918925; further: nearly all actives have a fitted effect of over 45% in size). A digest of the protocol:
(§1)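 Relative luminescence from CellTiter-Glo served as the viability signal, referenced to DMSO-treated (100%) and cell-free medium (0%) controls. Treatment lasted 48 hours at 37C with 500 cells per well.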

Experiment [3] is described as follows: Quantitative High-Throughput drug screen in 47 multiple myeloma cell lines against the NCATS MIPE library collection: EJM_DSMZ cell viability assay (AID 1918926; further: nearly all actives have a fitted effect of over 30% in size). A digest of the protocol:
as §1

Experiment [4] can be described thus: Quantitative High-Throughput drug screen in 47 multiple myeloma cell lines against the NCATS MIPE library collection: AMO1_DSMZ cell viability assay (AID 1918927; further: nearly all actives have a fitted effect of over 30% in size). The method, boiled down: as §1
Experiment [5] in a line: Quantitative High-Throughput drug screen in 47 multiple myeloma cell lines against the NCATS MIPE library collection: ARP1_JJKsccF8 cell viability assay (AID 1918928; further: nearly all actives have a fitted effect of over 40% in size). The method, boiled down:
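Cell viability inhibition in this qHTS is measured via ATP content (CellTiter-Glo) after 48 h drug exposure at 37 °C. Wells hold 500 cells; DMSO-treated wells define 100% and medium-only wells 0%.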

The nature of experiment [6]: Quantitative High-Throughput drug screen in 47 multiple myeloma cell lines against the NCATS MIPE library collection: ARD_JJKsccE7 cell viability assay (AID 1918929). The method, boiled down: as §1
Potency means the concentration at half of the fitted maximal effect.

`COc1cc(C=CC(=O)CC(=O)C=Cc2ccc(O)c(OC)c2)ccc1O`: the Potency in experiment [1] is 10800 nM (active); in experiment [2], 4290 nM (active); in experiment [3] it was 21500 nM (active); in experiment [4], 5400 nM (active); in experiment [5], 8550 nM (active); in experiment [6], 6050 nM (active).
In the case of `Cn1cnc(=N)c2[nH]cnc21`, the Potency in experiment [1] was 148 nM (active); in experiment [2], 132 nM (active); in experiment [3] it was 526 nM (active); in experiment [4], 83.3 nM (active); in experiment [5], 118 nM (active); in experiment [6], 105 nM (active).
As for `O=C(CN1C(=O)C2(CCCC2)NC[C@H]1c1cc(F)cc(F)c1)Nc1ccc2c(c1)C[C@@]1(C2)C(=O)Nc2ncccc21`, the Potency entry in experiment [1], in experiment [2], in experiment [3], in experiment [4], in experiment [5] and in experiment [6] was “inactive” each time.
For the compound `NC(=O)Nc1sc(-c2ccc(F)cc2)cc1C(N)=O`, the Potency in experiment [1] was 2350 nM (active); in experiment [2], 187 nM (active); in experiment [3] it was 1870 nM (active); in experiment [4] it was 132 nM (active); in experiment [5], 2960 nM (active); in experiment [6] it was 296 nM (active).
`CCS(=O)(=O)Nc1ccc2[nH]c(O)c(C(=Nc3ccc(CN4CCCCC4)cc3)c3ccccc3)c2c1`: the Potency was 18700 nM (active) in experiment [1]; 52.6 nM (active) in experiment [2]; 6620 nM (active) in experiment [3]; 148 nM (active) in experiment [4]; 743 nM (active) in experiment [5]; 469 nM (active) in experiment [6].
For `CCc1cnn2c(NCc3ccc[n+]([O-])c3)cc(N3CCCC[C@@H]3CCO)nc12`, the Potency in experiment [1] is 18.7 nM (active); in experiment [2], 33.2 nM (active); in experiment [3] it was 18.7 nM (active); in experiment [4], 23.5 nM (active); in experiment [5], 26.4 nM (active); in experiment [6], 23.5 nM (active).
As for `NC(=O)c1ncn([C@@H]2O[C@H](CO)[C@@H](O)[C@@H]2O)c1O`, the Potency in experiment [1] was 18700 nM (active); in experiment [5] it was 13200 nM (active). Besides, the Potency result in experiment [2], in experiment [3], in experiment [4] and in experiment [6] was “inactive” each time.
For `COc1cc(N2CCC(C(N)=O)CC2)ccc1Nc1nc(N)c(Cl)c(Nc2ccccc2S(=O)(=O)C(C)C)n1`, the Potency in experiment [1] is 14800 nM (active); in experiment [2], 83.3 nM (active); in experiment [3], 105 nM (active); in experiment [4], 5260 nM (active); in experiment [5], 1320 nM (active); in experiment [6] it was 59 nM (active).
Consider `O=C(O)C[C@H](O)C[C@H](O)C=Cc1c(C2CC2)nc2ccccc2c1-c1ccc(F)cc1`, for which the Potency in experiment [1] was 10500 nM (active); in experiment [2] it was 8330 nM (active); in experiment [4], 9350 nM (active); in experiment [5] it was 13200 nM (active); in experiment [6], 4180 nM (active). In addition, the Potency entry in experiment [3] is “inactive”.
Turning to `CN(C)c1ccc(C(=O)NCCCCCCC(=O)NO)cc1`, the Potency in experiment [1] was 132 nM (active); in experiment [2], 590 nM (active); in experiment [3], 1870 nM (active); in experiment [4] it was 235 nM (active); in experiment [5] it was 743 nM (active); in experiment [6], 332 nM (active).
In the case of `COc1cccc2c1C(=O)c1c(O)c3c(c(O)c1C2=O)C[C@@](O)(C(=O)CO)C[C@H]3O[C@H]1C[C@H](N)[C@H](O)[C@H](C)O1`, the Potency in experiment [1] was 264 nM (active); in experiment [2] it was 148 nM (active); in experiment [3] it was 209 nM (active); in experiment [4] it was 1050 nM (active); in experiment [5], 332 nM (active); in experiment [6] it was 2960 nM (active).
As to `CC(C)C[C@@H](C=O)NC(=O)[C@H](CC(C)C)NC(=O)[C@H](CC(C)C)NC(=O)OCc1ccccc1` (Cbz-Leu-Leu-Leu-aldehyde), the Potency was 590 nM (active) in experiment [1]; 105 nM (active) in experiment [2]; 833 nM (active) in experiment [3]; 105 nM (active) in experiment [4]; 332 nM (active) in experiment [5]; 105 nM (active) in experiment [6].
On to `CCC(C=C[C@@H]1OC(=O)C=C[C@H]1C)=C[C@H](C)CC=CC(C)=C[C@@H](C)C(=O)[C@@H](C)[C@H](O)[C@@H](C)CC(C)=CC(=O)O`, for which the Potency in experiment [1] was 31.1 nM (active); in experiment [2], 22 nM (active); in experiment [3], 27.7 nM (active); in experiment [4], 34.9 nM (active); in experiment [5], 27.7 nM (active); in experiment [6], 34.9 nM (active).
For `CC[C@@]1([C@@H]2O[C@@H]([C@H]3O[C@@](O)(CO)[C@H](C)C[C@H]3C)C[C@H]2C)CC[C@H]([C@]2(C)CC[C@]3(C[C@H](O)[C@@H](C)[C@@H]([C@@H](C)[C@@H](OC)[C@H](C)C(=O)O)O3)O2)O1`, the Potency in experiment [1] is 812 nM (active); in experiment [2], 457 nM (active); in experiment [3], 2040 nM (active); in experiment [4], 57.5 nM (active); in experiment [6], 911 nM (active).
In the case of `C=C1C(=CC=C2CCC[C@]3(C)[C@@H]([C@H](C)CCCC(C)(C)O)CC[C@@H]23)C[C@@H](O)C[C@@H]1O`, the Potency in experiment [1] is 14800 nM (active); in experiment [2] it was 9350 nM (active); in experiment [3] it was 2350 nM (active); in experiment [4], 935 nM (active); in experiment [6], 4180 nM (active).
In the case of `COc1cccc2c1C(=O)c1c(O)c3c(c(O)c1C2=O)C[C@@](O)(C(=O)CO)C[C@@H]3O[C@H]1C[C@H](N)[C@H](OC2CCCCO2)[C@H](C)O1` (stereo partly specified), the Potency in experiment [1] was 3720 nM (active); in experiment [2], 833 nM (active); in experiment [3] it was 2350 nM (active); in experiment [5], 3320 nM (active). Further, the Potency result in experiment [4] and in experiment [6] was “inactive” throughout.
As to `O=C(O)C(=O)Nc1cccc(C2=NN=N[N]2)c1`, the Potency entry in experiment [1], in experiment [2], in experiment [3], in experiment [4], in experiment [5] and in experiment [6] was “inactive” each time.
For the compound `CCC(C)CCCCC(=O)N[C@@H](CCN)C(=O)NC(C(=O)N[C@H](CCN)C(=O)N[C@@H]1CCNC(=O)C([C@@H](C)O)NC(=O)[C@@H](CCN)NC(=O)[C@@H](CCN)NC(=O)[C@@H](CC(C)C)NC(=O)[C@H](Cc2ccccc2)NC(=O)[C@H](CCN)NC1=O)[C@@H](C)O` (stereo partly drawn) ({Octanoyl(6-Me)}-[Dab][ξThr(3R)][dDab][dDab][Dab]F[dL][dDab][dDab][ξThr(3R)]; lactam 4-C), the Potency entry in experiment [1], in experiment [3], in experiment [4] and in experiment [5] was “inactive” in each case.
For the compound `O=C(C=CC=Cc1ccc2c(c1)OCO2)N1CCCCC1`, the Potency result in experiment [1], in experiment [3], in experiment [4] and in experiment [6] was “inactive” in each case.
As to `N=c1ccn2c(n1)O[C@H]1[C@@H](O)[C@@H](CO)O[C@H]12`, the Potency entry in experiment [1] and in experiment [3] was “inactive” each time. Further, the Potency in experiment [5] is 332 nM (active).
